Several values for one entry are separate records, joined by “and”; a condition that tells them apart may be missing. Equal entries are not always repeated. Where a structure was tested more than once in an assay, its records may differ in their call. Activity calls are given as the source filed them. Rule for the calls: active = hit-call score of the fitted dose curve at least 0.9, where 1 is the maximum; inactive = score below 0.9.
How the values were obtained:
[1] = ATG_E_Box_CIS: Attagene CIS-FACTORIAL HepG2 Assay for human Enhancer Box (E-box) (AID 2282936); details: HepG2 E-box cis-reporter transcription, actives raise or lower the signal
Summary of the method: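 Endogenous transcription factor activity was sensed in human HepG2 liver cells through transfected cis-promoter reporter units. After 24 h of dosing, total RNA was reverse-transcribed and reporter cDNA resolved by capillary electrophoresis.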

[2] = ATG_M_61_CIS: Attagene CIS-FACTORIAL HepG2 Assay for M61 Transcription Factor (Internal Marker) (AID 2282937); details: HepG2 Attagene CIS-FACTORIAL M61 internal marker reporter; actives raise or lower the signal
Summary of the method: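 Multiplexed reporter mRNA assay, HepG2 human hepatoma cells, 24 h treatment. Signal: FAM-labelled, HpaI-digested RT-PCR fragments by CE. Fit: bidirectional, baseline DMSO.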

[3] = ATG_EGR_CIS: Attagene CIS-FACTORIAL HepG2 Assay for human Early Growth Response 1 (EGR1) (AID 2282938); details: HepG2 Attagene CIS-FACTORIAL EGR reporter mRNA; actives raise or lower the signal
Summary of the method: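 Multiplexed cis-reporter system in human hepatoma HepG2 cells, transiently transfected. Cells are dosed for 24 h; reporter transcripts are amplified, fluorescently tagged and sized by capillary electrophoresis, with DMSO as negative control.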

[4] = ATG_M_19_CIS: Attagene CIS-FACTORIAL HepG2 Assay for M19 Transcription Factor (Internal Marker) (AID 2282939); details: HepG2 Attagene CIS-FACTORIAL M19 internal marker reporter; actives raise or lower the signal
Summary of the method: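 HepG2 cells transiently transfected with cis-regulated multiple reporter transcription units were dosed for 24 h; reporter mRNA was quantified by RT-PCR, 6-FAM primer-extension labelling, HpaI digestion and capillary electrophoresis, with bidirectional fitting against DMSO baseline.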

[5] = ATG_ERE_CIS: Attagene CIS-FACTORIAL HepG2 Assay for Estrogen Response Element (ERE) (AID 2282940); details: HepG2 ERE cis-reporter, Attagene RNA transcript; actives raise or lower the signal
Summary of the method: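 HepG2 cells transiently transfected with cis-promoter-driven multiplexed reporter transcription units report endogenous TF activity. After 24 h compound exposure, reporter mRNA is quantified by RT-PCR with capillary electrophoresis fluorescence; bidirectional fitting versus DMSO baseline.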

[6] = ATG_Ets_CIS: Attagene CIS-FACTORIAL HepG2 Assay for human Erythroblast Transformation Specific (ETS) (AID 2282941); details: HepG2 ETS cis-reporter transcription, actives raise or lower the signal
Summary of the method: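 Endogenous transcription factor activity read as reporter mRNA via RT-PCR and capillary electrophoresis, with gain or loss fitted bidirectionally against DMSO. Human HepG2 liver cells, transiently transfected CIS reporter constructs, 24 h exposure.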

[7] = molecular target: Hepatocyte nuclear factor 3-beta (Homo sapiens) (UniProt Q9Y261); assay: ATG_FoxA2_CIS: Attagene CIS-FACTORIAL HepG2 Assay for human Forkhead box A2 (FOXA2) (AID 2282942); details: HepG2 cis-reporter transcription factor activity, 24 h; actives raise or lower the signal
Sequence of Hepatocyte nuclear factor 3-beta (Homo sapiens) (Q9Y261 whole entry, looked up): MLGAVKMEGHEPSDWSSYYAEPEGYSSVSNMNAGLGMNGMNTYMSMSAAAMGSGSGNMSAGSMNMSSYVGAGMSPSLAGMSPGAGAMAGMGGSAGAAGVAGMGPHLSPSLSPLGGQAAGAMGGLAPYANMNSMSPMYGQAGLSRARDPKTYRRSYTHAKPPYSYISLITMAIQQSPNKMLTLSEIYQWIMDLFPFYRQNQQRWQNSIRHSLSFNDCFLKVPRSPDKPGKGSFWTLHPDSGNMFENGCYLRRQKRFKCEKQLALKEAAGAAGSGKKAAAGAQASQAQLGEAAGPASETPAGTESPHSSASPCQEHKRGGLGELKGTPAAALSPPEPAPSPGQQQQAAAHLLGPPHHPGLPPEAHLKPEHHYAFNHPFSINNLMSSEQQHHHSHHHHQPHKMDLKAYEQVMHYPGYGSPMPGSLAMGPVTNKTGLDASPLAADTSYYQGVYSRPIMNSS
Summary of the method: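 Multiplexed cis-element reporter assay in transiently transfected HepG2. Twenty-four hours post-dosing, RNA was reverse-transcribed, amplified, FAM-labelled, HpaI-digested and separated by CE. Activity gain or loss relative to DMSO.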

[8] = ATG_FoxO_CIS: Attagene CIS-FACTORIAL HepG2 Assay for human Forkhead box O (FoxO) (AID 2282943); details: HepG2 Attagene cis-reporter, FoxO element, mRNA; actives raise or lower the signal
Summary of the method: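 24 h chemical exposure, HepG2 with transient cis-MRTU transfection. RNA extraction, oligo(dT) RT, reporter-specific PCR, primer-extension labelling, HpaI digestion, CE fragment analysis; bidirectional fit, DMSO baseline.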

[9] = ATG_GATA_CIS: Attagene CIS-FACTORIAL HepG2 Assay for human GATA Binding Protein (AID 2282944); details: HepG2 GATA cis-element reporter, Attagene multiplex mRNA; actives raise or lower the signal
Summary of the method: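 HepG2 cells transiently transfected with multiplexed cis-element reporter units reflecting endogenous transcription factor activity; reporter mRNA measured after 24 h dosing by RT-PCR, 6-FAM labeling, HpaI digestion and capillary electrophoresis. Bidirectional fitting versus DMSO baseline.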

[10] = ATG_GLI_CIS: Attagene CIS-FACTORIAL HepG2 Assay for human Zinc Finger Protein GLI1 (AID 2282945); details: HepG2, Attagene cis-factorial reporter mRNA, GLI element; actives raise or lower the signal
Summary of the method: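 HepG2 cells transiently transfected with cis-promoter multiplexed reporter units report endogenous transcription factor activity. After 24 h chemical exposure, reporter mRNA was quantified by RT-PCR, 6-FAM labelling, HpaI digestion and capillary electrophoresis, with bidirectional fitting against DMSO.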

[11] = molecular target: Bile acid receptor (Homo sapiens) (UniProt Q96RI1); assay: ATG_IR1_CIS: Attagene CIS-FACTORIAL HepG2 Assay for human Nuclear Receptor Subfamily 1 Group H Member 4 (NR1H4), IR1 submotif (AID 2282946); details: IR1 reporter transcription, actives raise or lower the signal
Sequence of Bile acid receptor (Homo sapiens) (Q96RI1 whole entry, looked up): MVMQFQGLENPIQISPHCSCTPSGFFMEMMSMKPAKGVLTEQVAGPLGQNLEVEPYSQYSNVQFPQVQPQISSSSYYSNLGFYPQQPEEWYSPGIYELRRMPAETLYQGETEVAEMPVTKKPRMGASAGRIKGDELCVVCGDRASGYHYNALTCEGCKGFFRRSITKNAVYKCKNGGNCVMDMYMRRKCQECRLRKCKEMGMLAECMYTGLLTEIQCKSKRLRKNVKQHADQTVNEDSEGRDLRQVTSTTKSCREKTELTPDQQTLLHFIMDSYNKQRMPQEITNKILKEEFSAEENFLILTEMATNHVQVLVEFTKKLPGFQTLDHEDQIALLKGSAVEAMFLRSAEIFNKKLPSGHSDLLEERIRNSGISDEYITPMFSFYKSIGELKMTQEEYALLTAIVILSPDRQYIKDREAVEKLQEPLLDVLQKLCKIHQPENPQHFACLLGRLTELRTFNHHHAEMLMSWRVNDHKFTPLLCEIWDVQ
Summary of the method: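 Readout: reporter transcript levels by RT-PCR with fluorescent capillary electrophoresis, from HepG2 cells transiently transfected with multiplexed cis-regulated reporters and dosed 24 h. Gain- or loss-of-signal fitted versus DMSO negative control.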

[12] = ATG_GRE_CIS: Attagene CIS-FACTORIAL HepG2 Assay for human Glucocorticoid Response Elements (GRE) (AID 2282947); details: HepG2 GRE cis-reporter, Attagene multiplex mRNA; actives raise or lower the signal
Summary of the method: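 Cells (HepG2) bearing transfected cis-promoter reporter transcription units were treated with chemical for 24 hours. Reporter mRNA was measured via RT-PCR with capillary electrophoresis, and activity was fitted in both directions relative to DMSO.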

[13] = ATG_ISRE_CIS: Attagene CIS-FACTORIAL HepG2 Assay for human Interferon Regulatory Factor 1 (IRF1) binding to an Interferon-Stimulated Response Element (ISRE) (AID 2282948); details: HepG2 ISRE cis-reporter (Attagene), mRNA transcription readout; actives raise or lower the signal
Summary of the method: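 Endogenous transcription factor activity read as reporter transcript abundance via RT-PCR and capillary electrophoresis. HepG2 cells transiently transfected, 24 h chemical exposure. Gain or loss fitted against DMSO baseline.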

[14] = ATG_M_32_CIS: Attagene CIS-FACTORIAL HepG2 Assay for M32 Transcription Factor (Internal Marker) (AID 2282949); details: HepG2 Attagene cis-factorial M32 reporter, mRNA; actives raise or lower the signal;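 note: background control marker of the multiplexed CIS panel rather than a real target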
Summary of the method: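 HepG2 human liver cells transiently transfected with cis-promoter-driven multiple reporter transcription units, dosed 24 h. Reporter mRNA quantified by RT-PCR, FAM-labelled primer extension, HpaI digest and capillary electrophoresis; bidirectional fit versus DMSO baseline.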

[15] = ATG_M_06_CIS: Attagene CIS-FACTORIAL HepG2 Assay for M06 Transcription Factor (Internal Marker) (AID 2282950); details: HepG2 Attagene CIS-FACTORIAL M06 internal marker reporter; actives raise or lower the signal
Summary of the method: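 HepG2 cells transiently transfected with cis-regulated multiple reporter transcription units were exposed to chemical for 24 h; reporter mRNA was quantified by RT-PCR, 6-FAM primer labelling, HpaI digestion and capillary electrophoresis, fitted bidirectionally against DMSO.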

[16] = molecular target: Hypoxia-inducible factor 1-alpha (Homo sapiens) (UniProt Q16665); assay: ATG_HIF1a_CIS: Attagene CIS-FACTORIAL HepG2 Assay for human Hypoxia Inducible Factor 1 (HIF1A) (AID 2282951); details: HepG2 Attagene cis-factorial HIF1a reporter transcription; actives raise or lower the signal
Sequence of Hypoxia-inducible factor 1-alpha (Homo sapiens) (Q16665 whole entry, looked up): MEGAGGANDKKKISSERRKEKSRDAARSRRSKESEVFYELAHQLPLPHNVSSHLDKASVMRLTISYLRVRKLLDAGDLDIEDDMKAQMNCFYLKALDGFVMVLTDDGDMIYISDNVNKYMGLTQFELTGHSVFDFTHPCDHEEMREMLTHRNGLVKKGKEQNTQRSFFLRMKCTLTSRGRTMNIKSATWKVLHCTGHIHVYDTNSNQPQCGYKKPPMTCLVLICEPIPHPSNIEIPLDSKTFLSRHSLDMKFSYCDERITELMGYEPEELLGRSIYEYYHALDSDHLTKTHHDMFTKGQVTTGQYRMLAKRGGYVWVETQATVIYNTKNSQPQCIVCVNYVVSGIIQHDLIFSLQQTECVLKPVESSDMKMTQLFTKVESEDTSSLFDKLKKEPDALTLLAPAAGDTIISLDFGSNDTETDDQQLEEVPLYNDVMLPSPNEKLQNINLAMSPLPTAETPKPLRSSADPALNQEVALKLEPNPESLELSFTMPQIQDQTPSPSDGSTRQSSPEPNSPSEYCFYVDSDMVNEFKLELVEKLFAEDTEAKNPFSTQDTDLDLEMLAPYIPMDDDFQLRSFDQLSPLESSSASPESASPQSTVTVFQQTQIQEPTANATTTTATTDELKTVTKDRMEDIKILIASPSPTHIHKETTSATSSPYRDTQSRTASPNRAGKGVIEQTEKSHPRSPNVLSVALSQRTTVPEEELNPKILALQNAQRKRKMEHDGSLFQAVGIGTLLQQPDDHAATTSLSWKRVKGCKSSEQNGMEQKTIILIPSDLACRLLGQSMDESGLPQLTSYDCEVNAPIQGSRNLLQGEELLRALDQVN
Summary of the method: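 Cis-element reporter constructs were transiently transfected into HepG2 cells, which were treated for 24 h; reporter RNA was reverse-transcribed, amplified, labelled and resolved by capillary electrophoresis.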

[17] = molecular target: Hepatocyte nuclear factor 6 (Homo sapiens) (UniProt Q9UBC0); assay: ATG_HNF6_CIS: Attagene CIS-FACTORIAL HepG2 Assay for human Hepatocyte Nuclear Factor 6 (HNF6) (AID 2282952); details: HepG2 Attagene cis-factorial HNF6 reporter transcription; actives raise or lower the signal
Sequence of Hepatocyte nuclear factor 6 (Homo sapiens) (Q9UBC0 whole entry, looked up): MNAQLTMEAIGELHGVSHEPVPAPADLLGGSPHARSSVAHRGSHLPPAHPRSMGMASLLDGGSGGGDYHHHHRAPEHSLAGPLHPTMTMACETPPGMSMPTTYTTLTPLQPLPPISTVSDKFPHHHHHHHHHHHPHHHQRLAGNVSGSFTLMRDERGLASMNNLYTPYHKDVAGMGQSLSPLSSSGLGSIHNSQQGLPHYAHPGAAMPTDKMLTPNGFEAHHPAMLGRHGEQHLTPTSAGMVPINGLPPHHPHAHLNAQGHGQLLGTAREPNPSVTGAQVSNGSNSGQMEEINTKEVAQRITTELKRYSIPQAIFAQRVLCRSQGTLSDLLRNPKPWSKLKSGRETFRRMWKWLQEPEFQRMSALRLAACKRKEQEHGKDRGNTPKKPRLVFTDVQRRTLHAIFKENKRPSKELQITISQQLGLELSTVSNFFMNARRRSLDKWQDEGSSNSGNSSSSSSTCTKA
Summary of the method: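 Activity values derive from bidirectional fitting against DMSO of reporter mRNA levels, measured by capillary electrophoresis of labelled RT-PCR products from HepG2 cells exposed 24 h.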

[18] = molecular target: Heat shock factor protein 1 (Homo sapiens) (UniProt Q00613); assay: ATG_HSE_CIS: Attagene CIS-FACTORIAL HepG2 Assay for human Heat Shock Transcription Factor 1 (HSE) (AID 2282953); details: HepG2 HSE cis-reporter, Attagene RNA transcription; actives raise or lower the signal
Sequence of Heat shock factor protein 1 (Homo sapiens) (Q00613 whole entry, looked up): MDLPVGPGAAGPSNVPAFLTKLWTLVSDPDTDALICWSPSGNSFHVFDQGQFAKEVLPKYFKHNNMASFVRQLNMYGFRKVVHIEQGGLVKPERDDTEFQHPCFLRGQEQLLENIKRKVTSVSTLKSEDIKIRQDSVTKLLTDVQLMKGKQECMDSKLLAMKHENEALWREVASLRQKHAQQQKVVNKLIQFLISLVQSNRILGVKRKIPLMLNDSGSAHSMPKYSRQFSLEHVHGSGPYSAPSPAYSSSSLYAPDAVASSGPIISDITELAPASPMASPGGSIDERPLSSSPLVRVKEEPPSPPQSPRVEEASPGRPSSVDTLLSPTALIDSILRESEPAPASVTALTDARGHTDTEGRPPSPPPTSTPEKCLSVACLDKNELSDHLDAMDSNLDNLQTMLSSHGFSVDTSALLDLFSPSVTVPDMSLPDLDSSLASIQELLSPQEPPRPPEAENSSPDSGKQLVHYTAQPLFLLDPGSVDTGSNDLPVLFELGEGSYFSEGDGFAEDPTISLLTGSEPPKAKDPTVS
Summary of the method: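 HepG2 cells transiently transfected with multiple reporter transcription units under cis-regulatory promoter control, measuring endogenous transcription factor activity. After 24 h chemical exposure, reporter mRNA quantified by RT-PCR, fluorescent labelling, HpaI digestion and capillary electrophoresis; bidirectional fit versus DMSO.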

[19] = ATG_MRE_CIS: Attagene CIS-FACTORIAL HepG2 Assay for human Metal Responsive Element (MRE) (AID 2282954); details: HepG2 MRE cis-reporter transcription, Attagene multiplex; actives raise or lower the signal
Summary of the method: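 Cells were transfected with cis-promoter reporter transcription units, then dosed for 24 h. RNA was reverse-transcribed, amplified, fluorescently labelled and resolved by capillary electrophoresis, and activity was fitted in both directions relative to DMSO.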

[20] = ATG_PBREM_CIS: Attagene CIS-FACTORIAL HepG2 Assay for human Phenobarbital-responsive Enhancer Module (PBREM) (AID 2282955); details: HepG2 PBREM cis-reporter, Attagene multiplexed transcription; actives raise or lower the signal
Summary of the method: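 Multiplexed cis-reporter readout in human hepatoma HepG2 cells; PBREM-regulated transcript quantified after 24 h exposure by fluorescent RT-PCR fragment analysis. Signal changes up or down fitted relative to DMSO.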

Measured: AC50

CN(C)C(=O)C1(N2CCCCC2)CCN(CC[C@@]2(c3ccc(Cl)c(Cl)c3)CN(C(=O)c3ccccc3)CCO2)CC1
active: [16] 1.01 µM
inactive: all other assays above

O=C(Nc1ccc(Cl)cc1)Nc1ccc(Cl)c(Cl)c1
active: [13] 5.89 µM
inactive: all other assays above

O=c1c(-c2ccc(O)cc2)coc2cc(O)cc(O)c12
active: [11] 10.4 µM and 10.6 µM | [19] 81.4 µM and 137 µM | [20] 43.7 µM
inactive: [1] | [2] | [3] | [4] | [6] | [7] | [8] | [9] | [10] | [11] | [12] | [13] | [14] | [15] | [16] | [17] | [18] | [19] | [20]

CN(C)c1ccc(C(=C2C=CC(=[N+](C)C)C=C2)c2ccc(N(C)C)cc2)cc1
active: [1] 2.88 µM | [3] 2.23 µM | [5] 1.01 µM | [11] 2.87 µM | [13] 2.28 µM | [14] 2.03 µM | [18] 6.63 µM | [19] 4.28 µM | [20] 5.8 µM
not listed: [9]
inactive: all other assays above

CCCCCCCCOc1ccc(C(=O)c2ccccc2)c(O)c1
not listed: [12]
inactive: all other assays above

COc1cccc([C@H](O)C2CCN(CCc3ccc(F)cc3)CC2)c1OC
active: [1] 100 µM | [16] 27.4 µM
not listed: [20]
inactive: all other assays above

Reference: PubChem BioAssay (EPA / NIEHS)
